# From paper PMC7862700, “An all-to-all approach to the identification of sequence-specific readers for epigenetic DNA modifications on cytosine”
# Columns and labels:
# Assay in all cases: DAPPL (digital affinity profiling via proximity ligation, sequencing); 10 mM Tris-HCl pH 7.5, 50 mM NaCl, 1 mM DTT, 4% glycerol, room temperature, 30 min; GST-TFs on glutathione beads, 16-mer random dsDNA library, 0.1% formaldehyde crosslink after washing; high values mean tight binding
# Conditions in all cases: protein: recombinant; tags: N-terminal GST; dsDNA, one strand shown
# FLI1 = molecular target: T1, FLI1 (Homo sapiens, UniProt Q01543 1-452)
# T1 sequence: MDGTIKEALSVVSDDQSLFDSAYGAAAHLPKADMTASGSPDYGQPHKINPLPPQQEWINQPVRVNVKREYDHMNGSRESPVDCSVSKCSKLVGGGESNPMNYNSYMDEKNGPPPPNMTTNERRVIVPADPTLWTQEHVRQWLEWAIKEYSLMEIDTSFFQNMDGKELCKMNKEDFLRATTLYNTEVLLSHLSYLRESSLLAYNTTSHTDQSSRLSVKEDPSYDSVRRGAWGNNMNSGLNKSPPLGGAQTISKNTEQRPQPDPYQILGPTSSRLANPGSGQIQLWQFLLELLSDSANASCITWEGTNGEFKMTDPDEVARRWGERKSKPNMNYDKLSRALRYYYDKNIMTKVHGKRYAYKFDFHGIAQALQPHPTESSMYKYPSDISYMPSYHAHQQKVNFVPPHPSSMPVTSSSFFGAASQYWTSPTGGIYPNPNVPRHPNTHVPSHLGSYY
# Procedure, shortened: (§1)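 The binding signal reported is, for every hexamer, its read frequency for a factor over its read frequency for the tag-only sample. Reads came from pools of yeast-expressed, GST-fused human transcription factors on glutathione beads, barcoded with DNA and mixed with that sample, which were incubated with 200 nmole of a random double-stranded 16-mer DNA library in Tris/NaCl/DTT/glycerol buffer at room temperature for 30 min. After washing, the pools were crosslinked with 0.1% formaldehyde, proximity-ligated with BsaI/T4 ligase for 1 h at 37 °C, PCR-amplified and sequenced on an Illumina NextSeq500.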
# ELK1 = molecular target: T2, ELK1 (Homo sapiens, UniProt P19419 1-428)
# T2 sequence: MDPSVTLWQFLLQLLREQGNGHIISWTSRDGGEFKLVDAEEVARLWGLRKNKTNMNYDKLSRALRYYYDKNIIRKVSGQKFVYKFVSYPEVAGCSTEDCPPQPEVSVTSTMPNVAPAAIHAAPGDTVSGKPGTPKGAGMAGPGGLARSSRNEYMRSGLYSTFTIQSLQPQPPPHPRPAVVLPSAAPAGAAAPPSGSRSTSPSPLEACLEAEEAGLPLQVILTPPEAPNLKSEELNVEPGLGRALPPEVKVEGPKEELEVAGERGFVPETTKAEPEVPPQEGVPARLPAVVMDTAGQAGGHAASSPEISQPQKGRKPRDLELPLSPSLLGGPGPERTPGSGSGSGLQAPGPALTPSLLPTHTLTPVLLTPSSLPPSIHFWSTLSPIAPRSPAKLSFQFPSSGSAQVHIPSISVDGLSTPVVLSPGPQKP
# Procedure, shortened: as §1
# GABPA = molecular target: T3, GABPA (Homo sapiens, UniProt Q06546 1-454)
# T3 sequence: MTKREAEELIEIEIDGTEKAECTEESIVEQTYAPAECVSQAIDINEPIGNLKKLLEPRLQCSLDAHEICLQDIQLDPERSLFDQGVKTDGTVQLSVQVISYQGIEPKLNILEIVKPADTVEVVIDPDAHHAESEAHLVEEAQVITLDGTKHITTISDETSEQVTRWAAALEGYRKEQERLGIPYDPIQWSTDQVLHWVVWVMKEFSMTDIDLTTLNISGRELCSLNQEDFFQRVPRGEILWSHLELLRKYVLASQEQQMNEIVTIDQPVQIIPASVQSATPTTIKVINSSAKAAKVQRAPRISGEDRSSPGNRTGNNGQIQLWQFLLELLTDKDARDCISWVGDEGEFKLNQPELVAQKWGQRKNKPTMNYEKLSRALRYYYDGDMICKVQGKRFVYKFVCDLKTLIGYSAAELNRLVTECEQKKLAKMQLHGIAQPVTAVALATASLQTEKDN
# Procedure, shortened: as §1
# ERG = molecular target: T4, ERG (Homo sapiens, UniProt P11308 1-479)
# T4 sequence: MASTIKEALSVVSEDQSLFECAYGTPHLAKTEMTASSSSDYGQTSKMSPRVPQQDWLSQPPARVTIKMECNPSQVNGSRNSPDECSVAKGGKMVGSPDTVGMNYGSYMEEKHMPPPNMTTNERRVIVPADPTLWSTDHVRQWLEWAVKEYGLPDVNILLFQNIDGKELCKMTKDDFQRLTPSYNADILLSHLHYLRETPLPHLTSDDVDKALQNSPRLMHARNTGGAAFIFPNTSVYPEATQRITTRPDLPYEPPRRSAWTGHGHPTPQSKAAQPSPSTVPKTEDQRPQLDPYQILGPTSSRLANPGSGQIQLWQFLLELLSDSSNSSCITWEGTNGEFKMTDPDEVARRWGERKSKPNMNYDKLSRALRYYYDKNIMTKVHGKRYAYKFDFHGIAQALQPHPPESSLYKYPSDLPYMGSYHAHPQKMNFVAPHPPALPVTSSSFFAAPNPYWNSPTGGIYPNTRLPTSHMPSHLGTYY
# Procedure, shortened: as §1
# ELF1 = ELF1 (Homo sapiens, UniProt P32519 1-619)
# Procedure, shortened: as §1
# EHF = molecular target: T5, EHF (Homo sapiens, UniProt Q9NZC4 1-300)
# T5 sequence: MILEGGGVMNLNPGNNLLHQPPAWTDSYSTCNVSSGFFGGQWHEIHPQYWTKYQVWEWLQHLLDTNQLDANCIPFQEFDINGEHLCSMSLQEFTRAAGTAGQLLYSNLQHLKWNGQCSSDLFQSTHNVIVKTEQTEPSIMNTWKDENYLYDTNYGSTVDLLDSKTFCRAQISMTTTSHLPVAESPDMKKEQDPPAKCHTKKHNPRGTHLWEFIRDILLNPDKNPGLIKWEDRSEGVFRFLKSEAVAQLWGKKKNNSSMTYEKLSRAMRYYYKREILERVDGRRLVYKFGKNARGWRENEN
# Procedure, shortened: as §1
# SPI1 = SPI1 (Homo sapiens, UniProt P17947 1-270)
# Procedure, shortened: as §1
# SPIB = SPIB (Homo sapiens, UniProt Q01892 1-262)
# Procedure, shortened: as §1
# ELK3 = molecular target: T6, ELK3 (Homo sapiens, UniProt P41970 1-407)
# T6 sequence: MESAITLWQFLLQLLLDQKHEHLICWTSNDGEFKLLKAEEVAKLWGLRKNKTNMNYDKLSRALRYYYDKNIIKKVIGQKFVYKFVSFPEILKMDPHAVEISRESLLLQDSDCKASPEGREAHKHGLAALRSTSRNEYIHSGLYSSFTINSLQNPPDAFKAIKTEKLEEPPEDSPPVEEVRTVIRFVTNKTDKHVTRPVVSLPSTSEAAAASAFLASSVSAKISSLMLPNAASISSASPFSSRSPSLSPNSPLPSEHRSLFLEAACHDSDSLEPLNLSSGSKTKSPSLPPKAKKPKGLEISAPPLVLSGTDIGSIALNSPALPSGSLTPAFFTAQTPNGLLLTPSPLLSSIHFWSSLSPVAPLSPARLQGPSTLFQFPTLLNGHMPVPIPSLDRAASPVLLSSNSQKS
# Procedure, shortened: as §1
# Chain of SPIB (Q01892 whole entry): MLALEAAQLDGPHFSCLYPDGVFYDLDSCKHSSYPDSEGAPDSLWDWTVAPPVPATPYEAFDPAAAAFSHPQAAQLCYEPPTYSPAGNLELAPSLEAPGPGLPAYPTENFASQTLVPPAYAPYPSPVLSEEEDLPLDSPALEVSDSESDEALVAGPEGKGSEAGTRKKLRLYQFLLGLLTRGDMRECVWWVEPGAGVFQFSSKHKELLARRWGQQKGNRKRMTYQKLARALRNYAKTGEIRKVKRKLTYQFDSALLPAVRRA
# Chain of ELF1 (P32519 whole entry): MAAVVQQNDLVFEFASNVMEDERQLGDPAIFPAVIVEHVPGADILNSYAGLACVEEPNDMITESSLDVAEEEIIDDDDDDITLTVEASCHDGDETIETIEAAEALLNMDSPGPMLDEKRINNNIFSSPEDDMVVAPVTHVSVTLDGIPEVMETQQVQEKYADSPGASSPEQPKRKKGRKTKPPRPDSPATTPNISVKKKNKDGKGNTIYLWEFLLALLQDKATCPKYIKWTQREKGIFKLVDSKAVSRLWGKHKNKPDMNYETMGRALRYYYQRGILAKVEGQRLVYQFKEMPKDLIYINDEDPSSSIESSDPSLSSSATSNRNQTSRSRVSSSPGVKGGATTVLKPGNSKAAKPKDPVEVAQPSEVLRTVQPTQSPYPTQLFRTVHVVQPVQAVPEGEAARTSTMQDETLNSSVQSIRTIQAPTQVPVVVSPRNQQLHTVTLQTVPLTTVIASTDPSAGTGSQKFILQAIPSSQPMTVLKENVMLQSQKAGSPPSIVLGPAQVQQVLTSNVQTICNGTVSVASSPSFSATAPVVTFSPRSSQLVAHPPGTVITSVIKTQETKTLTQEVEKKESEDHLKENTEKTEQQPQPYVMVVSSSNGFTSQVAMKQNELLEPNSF
Sequence,binding signal (FLI1),binding signal (ELK1),binding signal (GABPA),binding signal (ERG),binding signal (ELF1),binding signal (EHF),binding signal (SPI1),binding signal (SPIB),binding signal (ELK3)
TGATCC,"1.28 fold enrichment (6-mer frequency, TF over GST control)","1.32 fold enrichment (6-mer frequency, TF over GST control)","1.44 fold enrichment (6-mer frequency, TF over GST control)","1.29 fold enrichment (6-mer frequency, TF over GST control)","1.26 fold enrichment (6-mer frequency, TF over GST control)","1.2 fold enrichment (6-mer frequency, TF over GST control)","1.21 fold enrichment (6-mer frequency, TF over GST control)","1.37 fold enrichment (6-mer frequency, TF over GST control)","1.18 fold enrichment (6-mer frequency, TF over GST control)"
TGCTGA,"1.11 fold enrichment (6-mer frequency, TF over GST control)","1.03 fold enrichment (6-mer frequency, TF over GST control)","1.07 fold enrichment (6-mer frequency, TF over GST control)","1.01 fold enrichment (6-mer frequency, TF over GST control)","1.07 fold enrichment (6-mer frequency, TF over GST control)","1.14 fold enrichment (6-mer frequency, TF over GST control)","1.12 fold enrichment (6-mer frequency, TF over GST control)","1.01 fold enrichment (6-mer frequency, TF over GST control)","1.19 fold enrichment (6-mer frequency, TF over GST control)"
GTCCCT,"1.15 fold enrichment (6-mer frequency, TF over GST control)","1.29 fold enrichment (6-mer frequency, TF over GST control)","1.2 fold enrichment (6-mer frequency, TF over GST control)","1.24 fold enrichment (6-mer frequency, TF over GST control)","1.28 fold enrichment (6-mer frequency, TF over GST control)","1.27 fold enrichment (6-mer frequency, TF over GST control)","1.38 fold enrichment (6-mer frequency, TF over GST control)","1.18 fold enrichment (6-mer frequency, TF over GST control)","1.16 fold enrichment (6-mer frequency, TF over GST control)"
TAAGCT,"1.21 fold enrichment (6-mer frequency, TF over GST control)","1.24 fold enrichment (6-mer frequency, TF over GST control)","1.17 fold enrichment (6-mer frequency, TF over GST control)","1.18 fold enrichment (6-mer frequency, TF over GST control)","1.15 fold enrichment (6-mer frequency, TF over GST control)","1.2 fold enrichment (6-mer frequency, TF over GST control)","1.1 fold enrichment (6-mer frequency, TF over GST control)","1.18 fold enrichment (6-mer frequency, TF over GST control)","1.12 fold enrichment (6-mer frequency, TF over GST control)"
CCTTAT,"1.53 fold enrichment (6-mer frequency, TF over GST control)","1.34 fold enrichment (6-mer frequency, TF over GST control)","1.48 fold enrichment (6-mer frequency, TF over GST control)","1.45 fold enrichment (6-mer frequency, TF over GST control)","1.39 fold enrichment (6-mer frequency, TF over GST control)","1.57 fold enrichment (6-mer frequency, TF over GST control)","1.6 fold enrichment (6-mer frequency, TF over GST control)","1.49 fold enrichment (6-mer frequency, TF over GST control)","1.28 fold enrichment (6-mer frequency, TF over GST control)"
TAACCA,"1.12 fold enrichment (6-mer frequency, TF over GST control)","1.12 fold enrichment (6-mer frequency, TF over GST control)","1.08 fold enrichment (6-mer frequency, TF over GST control)","1.12 fold enrichment (6-mer frequency, TF over GST control)","1.11 fold enrichment (6-mer frequency, TF over GST control)","1.15 fold enrichment (6-mer frequency, TF over GST control)","1.06 fold enrichment (6-mer frequency, TF over GST control)","1.11 fold enrichment (6-mer frequency, TF over GST control)","1.16 fold enrichment (6-mer frequency, TF over GST control)"
TCCGCG,"1.25 fold enrichment (6-mer frequency, TF over GST control)","1.27 fold enrichment (6-mer frequency, TF over GST control)","1.03 fold enrichment (6-mer frequency, TF over GST control)","1.41 fold enrichment (6-mer frequency, TF over GST control)","1.2 fold enrichment (6-mer frequency, TF over GST control)","1.23 fold enrichment (6-mer frequency, TF over GST control)","1.3 fold enrichment (6-mer frequency, TF over GST control)","1.36 fold enrichment (6-mer frequency, TF over GST control)","1.14 fold enrichment (6-mer frequency, TF over GST control)"
